# Measured values from PubChem BioAssay (EPA / NIEHS).
# Active and inactive are the calls of the source. How the source made its calls: active means hit-call score of the fitted dose curve at least 0.9, where 1 is the maximum; inactive means score below 0.9.
# Legend:
# [1] = ATG_GRE_CIS: Attagene CIS-FACTORIAL HepG2 Assay for human Glucocorticoid Response Elements (GRE) (AID 2282947); conditions: HepG2 GRE cis-reporter, Attagene multiplex mRNA; actives raise or lower the signal
# In short: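 Multiplexed cis-reporter mRNA induction, HepG2, 24 h post-dose. RT-PCR, FAM-labelled, HpaI-digested amplicons by CE. Bidirectional fit vs DMSO.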
# [2] = ATG_ISRE_CIS: Attagene CIS-FACTORIAL HepG2 Assay for human Interferon Regulatory Factor 1 (IRF1) binding to an Interferon-Stimulated Response Element (ISRE) (AID 2282948); conditions: HepG2 ISRE cis-reporter (Attagene), mRNA transcription readout; actives raise or lower the signal
# In short: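 Multiplexed mRNA reporter readout in human liver HepG2 cells: cis-element-driven reporters transfected, compound added for 24 h, transcripts amplified, fluorescently labelled and sized by capillary electrophoresis; curve fitting bidirectional against DMSO.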
# [3] = ATG_M_32_CIS: Attagene CIS-FACTORIAL HepG2 Assay for M32 Transcription Factor (Internal Marker) (AID 2282949); conditions: HepG2 Attagene cis-factorial M32 reporter, mRNA; actives raise or lower the signal;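 further: background control marker of the multiplexed CIS panel rather than a real target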
# In short: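 Using DMSO as baseline, bidirectional curve fits were applied to reporter mRNA signals. These came from transiently transfected HepG2 cells exposed for 24 h, with RNA analysed by RT-PCR, FAM primer extension, HpaI digestion and CE.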
# [4] = target: Hypoxia-inducible factor 1-alpha (Homo sapiens) (UniProt Q16665); experiment: ATG_HIF1a_CIS: Attagene CIS-FACTORIAL HepG2 Assay for human Hypoxia Inducible Factor 1 (HIF1A) (AID 2282951); conditions: HepG2 Attagene cis-factorial HIF1a reporter transcription; actives raise or lower the signal
# In short: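 Transient MRTU transfection of human HepG2 liver cells, 24 h compound treatment, then total RNA isolation, oligo(dT) reverse transcription, PCR amplification, fluorescent labelling and capillary electrophoresis of reporter fragments. Gain or loss relative to DMSO.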
# [5] = target: Hepatocyte nuclear factor 6 (Homo sapiens) (UniProt Q9UBC0); experiment: ATG_HNF6_CIS: Attagene CIS-FACTORIAL HepG2 Assay for human Hepatocyte Nuclear Factor 6 (HNF6) (AID 2282952); conditions: HepG2 Attagene cis-factorial HNF6 reporter transcription; actives raise or lower the signal
# In short: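 Readout: fluorescent reporter-transcript fragments resolved by capillary electrophoresis after RT-PCR, reflecting endogenous factor activity in transfected HepG2. Exposure 24 h. Gain or loss of signal fitted bidirectionally against DMSO.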
# [6] = target: Heat shock factor protein 1 (Homo sapiens) (UniProt Q00613); experiment: ATG_HSE_CIS: Attagene CIS-FACTORIAL HepG2 Assay for human Heat Shock Transcription Factor 1 (HSE) (AID 2282953); conditions: HepG2 HSE cis-reporter, Attagene RNA transcription; actives raise or lower the signal
# In short: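 Liver-derived HepG2 cells carry transiently introduced multiple reporter units governed by cis promoters. Reporter RNA measured 24 h post-dose through reverse transcription, PCR amplification, fluorescent labelling and capillary electrophoresis, normalised to DMSO.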
# [7] = ATG_MRE_CIS: Attagene CIS-FACTORIAL HepG2 Assay for human Metal Responsive Element (MRE) (AID 2282954); conditions: HepG2 MRE cis-reporter transcription, Attagene multiplex; actives raise or lower the signal
# In short: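 Multiplexed cis-reporter assay in human HepG2 liver cells, 24 h incubation with test chemical. Reporter transcripts measured by RT-PCR and capillary electrophoresis; values from bidirectional curve fitting versus DMSO.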
# [8] = ATG_PBREM_CIS: Attagene CIS-FACTORIAL HepG2 Assay for human Phenobarbital-responsive Enhancer Module (PBREM) (AID 2282955); conditions: HepG2 PBREM cis-reporter, Attagene multiplexed transcription; actives raise or lower the signal
# In short: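 Endogenous transcription factors in human liver HepG2 cells drive a PBREM cis-element reporter, whose transcript level after 24 h treatment is quantified by RT-PCR with capillary electrophoresis; activity fitted in both directions against DMSO.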
# [9] = target: Paired box protein Pax-6 (Homo sapiens) (UniProt P26367); experiment: ATG_Pax6_CIS: Attagene CIS-FACTORIAL HepG2 Assay for human Paired Box 6 (PAX6) (AID 2282956); conditions: HepG2 CIS-FACTORIAL PAX6 reporter transcription, RNA readout; actives raise or lower the signal
# In short: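 Fluorescent RT-PCR products separated by capillary electrophoresis report PAX6-linked promoter mRNA in HepG2 cells 24 h post-dose. Curves fitted bidirectionally, DMSO as negative control.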
# [10] = ATG_PXRE_CIS: Attagene CIS-FACTORIAL HepG2 Assay for human Pregnane X Receptor Element (PXRE) (AID 2282957); conditions: HepG2 Attagene CIS-FACTORIAL PXRE reporter, mRNA; actives raise or lower the signal
# In short: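 Read-out: fluorescence of reporter-specific RT-PCR products resolved by capillary electrophoresis, fitted bidirectionally relative to DMSO. Human HepG2 liver cells carried transfected cis-promoter reporter units and were exposed to chemicals for 24 h.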
# [11] = ATG_RORE_CIS: Attagene CIS-FACTORIAL HepG2 Assay for human RAR-related Orphan Receptor Element (RORE) (AID 2282959); conditions: HepG2 Attagene cis-factorial RORE reporter, mRNA; actives raise or lower the signal
# In short: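 Transient MRTU transfection of human HepG2 liver cells (FuGene 6); 24 h compound exposure; TriZol RNA, oligo(dT) RT, PCR, FAM labeling, HpaI cut, CE fragment analysis. DMSO = negative control/baseline.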
# [12] = ATG_Sox_CIS: Attagene CIS-FACTORIAL HepG2 Assay for human SRY-box transcription factor (SOX) (AID 2282960); conditions: HepG2 Attagene cis-factorial SOX reporter, mRNA; actives raise or lower the signal
# In short: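 Endogenous factor activity in human liver HepG2 cells carrying transfected cis-regulated reporter units. RNA taken 24 h post-dose, reverse-transcribed, PCR-amplified and sized by capillary electrophoresis. Gain or loss of signal fitted relative to DMSO.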
# [13] = target: Transcription factor Sp1 (Homo sapiens) (UniProt P08047); experiment: ATG_Sp1_CIS: Attagene CIS-FACTORIAL HepG2 Assay for human Specificity Protein 1 (Sp1) (AID 2282961); conditions: HepG2 Sp1 cis-reporter transcription, actives raise or lower the signal
# In short: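 Transient MRTU-transfected HepG2, 24 h compound exposure. Total RNA → oligo(dT) RT → PCR of reporter → 6-FAM primer extension → HpaI digest → CE. Endpoint fitted both directions vs DMSO.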
# [14] = ATG_SREBP_CIS: Attagene CIS-FACTORIAL HepG2 Assay for human Sterol Regulatory Element Binding (SREBP) (AID 2282962); conditions: HepG2 Attagene cis-factorial SREBP reporter, mRNA; actives raise or lower the signal
# In short: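 Endogenous factor activity is measured in HepG2 through multiplexed reporter units under cis-element control. Following a 24 h incubation, reporter transcripts are reverse-transcribed, PCR-amplified and sized by capillary electrophoresis; activity is fitted in both directions relative to DMSO.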
# [15] = ATG_TA_CIS: Attagene CIS-FACTORIAL HepG2 Assay for human TA Basal Promoter (AID 2282964); conditions: HepG2 Attagene CIS-factorial TA basal promoter reporter; actives raise or lower the signal
# In short: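 Background internal-marker endpoint from a 52-component HepG2 cis-reporter panel. Cells treated 24 h; reporter transcripts quantified via RT-PCR and CE fluorescence against DMSO baseline.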
# [16] = ATG_TCF_b_cat_CIS: Attagene CIS-FACTORIAL HepG2 Assay for human T-Cell-Factor with beta-catenin (TCF/b-cat) (AID 2282965); conditions: HepG2 TCF/beta-catenin cis-reporter transcription, actives raise or lower the signal
# In short: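 Endogenous transcription factor activity is captured through cis-promoter reporter constructs transiently introduced into human HepG2 liver cells. Induced reporter mRNA is measured after 24 h and fitted bidirectionally relative to DMSO.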
# [17] = ATG_PPRE_CIS: Attagene CIS-FACTORIAL HepG2 Assay for human Peroxisome Proliferator-activated Response Element (PPRE) (AID 2282958); conditions: HepG2 PPRE cis-element reporter, Attagene transcription factor profiling; actives raise or lower the signal
# In short: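 HepG2, transient MRTU transfection (cis promoter elements, endogenous TFs). 24 h dosing. RNA → oligo(dT) RT → PCR → 6-FAM primer extension → HpaI digest → CE. Bidirectional fit vs DMSO.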
# [18] = target: Signal transducer and activator of transcription 3 (Homo sapiens) (UniProt P40763); experiment: ATG_STAT3_CIS: Attagene CIS-FACTORIAL HepG2 Assay for human Signal Transducer and Activator of Transcription 3 (STAT3) (AID 2282963); conditions: HepG2, Attagene cis-factorial STAT3 reporter transcription; actives raise or lower the signal
# In short: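 Cis-factorial format: endogenous transcription factors in HepG2 drive transfected reporter units. After 24 h treatment, reporter RNA was reverse-transcribed, amplified, FAM-labelled and HpaI-digested before CE analysis; activity scored in both directions against DMSO.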
# [19] = ATG_M_06_CIS: Attagene CIS-FACTORIAL HepG2 Assay for M06 Transcription Factor (Internal Marker) (AID 2282950); conditions: HepG2 Attagene CIS-FACTORIAL M06 internal marker reporter; actives raise or lower the signal
# In short: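 Cells (HepG2, transiently carrying cis-driven reporter units) receive chemical for 24 h before RNA isolation. Reporter cDNA is PCR-amplified, FAM-labelled by primer extension, HpaI-digested and sized on a capillary analyser.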
# Hypoxia-inducible factor 1-alpha (Homo sapiens), sequence (Q16665 whole entry, looked up, the tested form may be a part): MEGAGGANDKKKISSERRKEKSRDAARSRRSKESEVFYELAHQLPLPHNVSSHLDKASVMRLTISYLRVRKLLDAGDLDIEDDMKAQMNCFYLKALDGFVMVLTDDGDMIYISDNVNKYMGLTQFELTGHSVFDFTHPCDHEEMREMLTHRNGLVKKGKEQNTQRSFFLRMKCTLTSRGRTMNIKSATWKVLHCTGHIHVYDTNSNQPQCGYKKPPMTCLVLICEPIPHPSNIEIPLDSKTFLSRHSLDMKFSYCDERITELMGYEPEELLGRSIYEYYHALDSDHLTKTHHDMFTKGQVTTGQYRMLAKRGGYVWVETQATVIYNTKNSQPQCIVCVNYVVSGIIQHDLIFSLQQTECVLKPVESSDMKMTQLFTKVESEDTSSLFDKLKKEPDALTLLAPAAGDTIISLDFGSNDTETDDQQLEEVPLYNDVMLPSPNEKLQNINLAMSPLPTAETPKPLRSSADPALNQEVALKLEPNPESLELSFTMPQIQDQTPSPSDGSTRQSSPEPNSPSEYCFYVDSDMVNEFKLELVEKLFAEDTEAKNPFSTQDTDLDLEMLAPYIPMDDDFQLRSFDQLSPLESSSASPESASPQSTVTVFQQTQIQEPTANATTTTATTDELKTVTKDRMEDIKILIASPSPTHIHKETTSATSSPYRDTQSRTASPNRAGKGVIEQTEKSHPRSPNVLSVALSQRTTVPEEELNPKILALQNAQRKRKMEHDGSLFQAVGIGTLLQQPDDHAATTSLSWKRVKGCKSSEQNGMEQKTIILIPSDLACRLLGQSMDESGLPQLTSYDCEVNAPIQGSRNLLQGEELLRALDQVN
# Transcription factor Sp1 (Homo sapiens), sequence (P08047 whole entry, looked up): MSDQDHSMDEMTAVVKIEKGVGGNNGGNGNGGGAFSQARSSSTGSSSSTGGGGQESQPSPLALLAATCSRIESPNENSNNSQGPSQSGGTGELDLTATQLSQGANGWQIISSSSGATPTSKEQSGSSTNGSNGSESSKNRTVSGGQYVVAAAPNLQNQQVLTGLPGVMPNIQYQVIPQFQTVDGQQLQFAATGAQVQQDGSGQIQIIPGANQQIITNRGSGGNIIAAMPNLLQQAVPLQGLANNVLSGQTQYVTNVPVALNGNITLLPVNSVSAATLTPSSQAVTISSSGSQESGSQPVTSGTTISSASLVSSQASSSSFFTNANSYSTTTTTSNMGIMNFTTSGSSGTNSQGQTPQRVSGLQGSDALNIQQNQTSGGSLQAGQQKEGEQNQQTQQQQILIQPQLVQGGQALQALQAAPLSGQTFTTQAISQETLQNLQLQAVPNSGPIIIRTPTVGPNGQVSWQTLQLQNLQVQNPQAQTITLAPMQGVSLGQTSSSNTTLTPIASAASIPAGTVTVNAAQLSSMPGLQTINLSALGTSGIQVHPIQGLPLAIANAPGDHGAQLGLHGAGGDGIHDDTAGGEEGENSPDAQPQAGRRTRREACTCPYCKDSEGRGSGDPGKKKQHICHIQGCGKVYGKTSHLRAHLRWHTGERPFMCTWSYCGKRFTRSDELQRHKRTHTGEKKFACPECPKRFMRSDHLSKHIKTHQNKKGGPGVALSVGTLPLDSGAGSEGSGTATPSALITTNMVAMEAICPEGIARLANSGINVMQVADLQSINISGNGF
# Paired box protein Pax-6 (Homo sapiens), sequence (P26367 whole entry, looked up): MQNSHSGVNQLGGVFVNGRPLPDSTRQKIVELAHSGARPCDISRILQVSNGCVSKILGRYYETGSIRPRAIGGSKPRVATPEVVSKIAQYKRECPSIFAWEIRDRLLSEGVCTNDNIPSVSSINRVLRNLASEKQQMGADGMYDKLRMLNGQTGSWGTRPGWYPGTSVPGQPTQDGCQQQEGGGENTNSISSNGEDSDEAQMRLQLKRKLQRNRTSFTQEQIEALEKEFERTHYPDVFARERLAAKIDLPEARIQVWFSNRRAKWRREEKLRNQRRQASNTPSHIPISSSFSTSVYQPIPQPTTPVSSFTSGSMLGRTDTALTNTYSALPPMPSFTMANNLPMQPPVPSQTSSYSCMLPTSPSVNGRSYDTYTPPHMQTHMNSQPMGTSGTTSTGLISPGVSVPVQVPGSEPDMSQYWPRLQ
# Heat shock factor protein 1 (Homo sapiens), sequence (Q00613 whole entry, looked up): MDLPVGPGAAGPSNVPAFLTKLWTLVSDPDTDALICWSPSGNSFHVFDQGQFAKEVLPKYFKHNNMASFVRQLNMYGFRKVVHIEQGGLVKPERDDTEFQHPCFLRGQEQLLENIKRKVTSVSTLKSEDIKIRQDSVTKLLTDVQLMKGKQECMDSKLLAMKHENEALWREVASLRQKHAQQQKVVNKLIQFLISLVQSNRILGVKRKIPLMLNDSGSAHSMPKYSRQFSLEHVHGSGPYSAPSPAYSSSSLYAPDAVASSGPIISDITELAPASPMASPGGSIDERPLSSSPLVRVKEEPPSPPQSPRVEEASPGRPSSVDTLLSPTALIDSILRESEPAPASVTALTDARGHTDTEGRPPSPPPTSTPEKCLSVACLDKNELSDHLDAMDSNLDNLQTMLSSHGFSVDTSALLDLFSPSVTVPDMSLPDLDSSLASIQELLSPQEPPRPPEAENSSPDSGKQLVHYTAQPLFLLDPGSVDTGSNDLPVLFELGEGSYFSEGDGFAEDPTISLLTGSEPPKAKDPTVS
# Signal transducer and activator of transcription 3 (Homo sapiens), sequence (P40763 whole entry, looked up): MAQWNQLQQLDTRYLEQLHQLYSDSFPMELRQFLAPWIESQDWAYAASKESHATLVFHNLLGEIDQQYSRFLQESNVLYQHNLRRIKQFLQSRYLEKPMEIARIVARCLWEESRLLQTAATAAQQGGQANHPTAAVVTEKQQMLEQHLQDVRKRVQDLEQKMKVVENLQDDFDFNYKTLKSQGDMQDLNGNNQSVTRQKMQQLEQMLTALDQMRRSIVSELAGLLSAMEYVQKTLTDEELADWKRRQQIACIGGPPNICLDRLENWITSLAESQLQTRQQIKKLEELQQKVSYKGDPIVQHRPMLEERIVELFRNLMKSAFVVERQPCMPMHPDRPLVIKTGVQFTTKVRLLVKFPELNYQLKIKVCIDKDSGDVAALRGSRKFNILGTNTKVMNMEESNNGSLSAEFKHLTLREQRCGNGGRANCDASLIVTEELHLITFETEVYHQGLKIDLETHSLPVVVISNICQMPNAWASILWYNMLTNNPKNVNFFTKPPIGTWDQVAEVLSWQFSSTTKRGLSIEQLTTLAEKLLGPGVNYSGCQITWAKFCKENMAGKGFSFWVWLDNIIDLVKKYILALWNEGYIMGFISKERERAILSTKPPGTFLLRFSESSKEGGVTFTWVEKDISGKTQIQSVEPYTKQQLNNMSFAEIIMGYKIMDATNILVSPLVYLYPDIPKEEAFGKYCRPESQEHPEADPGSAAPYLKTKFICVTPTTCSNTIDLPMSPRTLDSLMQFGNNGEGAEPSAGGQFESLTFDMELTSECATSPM
# Hepatocyte nuclear factor 6 (Homo sapiens), sequence (Q9UBC0 whole entry, looked up, the tested form may be a part): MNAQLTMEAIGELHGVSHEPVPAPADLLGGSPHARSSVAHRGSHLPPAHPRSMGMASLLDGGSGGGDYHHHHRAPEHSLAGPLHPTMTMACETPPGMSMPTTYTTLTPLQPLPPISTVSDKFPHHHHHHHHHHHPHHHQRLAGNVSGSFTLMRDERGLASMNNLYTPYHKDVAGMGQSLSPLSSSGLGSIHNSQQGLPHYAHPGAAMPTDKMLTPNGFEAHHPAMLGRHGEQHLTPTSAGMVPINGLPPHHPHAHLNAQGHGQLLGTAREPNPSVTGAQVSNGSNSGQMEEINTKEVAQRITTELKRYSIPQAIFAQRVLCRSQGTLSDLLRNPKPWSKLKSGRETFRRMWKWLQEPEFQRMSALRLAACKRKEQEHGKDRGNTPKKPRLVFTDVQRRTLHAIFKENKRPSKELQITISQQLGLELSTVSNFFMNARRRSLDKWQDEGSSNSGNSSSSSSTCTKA
smiles,measurement,setting,value
c1ccc(N=Nc2ccccc2)cc1,outcome,[1],inactive
same,outcome,[2],inactive
same,outcome,[3],inactive
same,outcome,[4],inactive
same,outcome,[5],inactive
same,outcome,[6],inactive
same,outcome,[7],inactive
same,outcome,[8],inactive
same,outcome,[9],inactive
same,outcome,[10],inactive
same,outcome,[11],inactive
same,outcome,[12],inactive
same,outcome,[13],inactive
same,outcome,[14],inactive
same,outcome,[15],inactive
same,outcome,[16],inactive
c1ccc2c(c1)-c1cccc3cccc-2c13,outcome,[2],inactive
same,AC50,[3],0.00928 µM (active)
same,outcome,[4],inactive
same,outcome,[5],inactive
same,outcome,[6],inactive
same,outcome,[7],inactive
same,outcome,[8],inactive
same,outcome,[9],inactive
same,outcome,[17],inactive
same,outcome,[11],inactive
same,outcome,[12],inactive
same,outcome,[13],inactive
same,outcome,[14],inactive
same,outcome,[18],inactive
same,outcome,[15],inactive
same,outcome,[16],inactive
Cc1ccc(N=C=O)cc1N=C=O,outcome,[1],inactive
same,outcome,[2],inactive
same,outcome,[3],inactive
same,outcome,[4],inactive
same,outcome,[5],inactive
same,outcome,[7],inactive
same,outcome,[8],inactive
same,outcome,[9],inactive
same,outcome,[10],inactive
same,outcome,[11],inactive
same,outcome,[12],inactive
same,outcome,[13],inactive
same,outcome,[14],inactive
same,outcome,[18],inactive
same,outcome,[15],inactive
same,outcome,[16],inactive
O=C(Oc1ccc(Br)cc1)N1CCN2CCC1CC2,outcome,[1],inactive
same,outcome,[2],inactive
same,outcome,[3],inactive
same,AC50,[4],34.6 µM (active)
same,outcome,[5],inactive
same,outcome,[6],inactive
same,outcome,[7],inactive
same,outcome,[9],inactive
same,AC50,[10],26 µM (active)
same,outcome,[17],inactive
same,outcome,[12],inactive
same,outcome,[13],inactive
same,outcome,[14],inactive
same,outcome,[18],inactive
same,outcome,[15],inactive
same,AC50,[16],43.3 µM (active)
COc1cc(C=O)cc2c1[C@H](COC(N)=O)[C@]1(OC(C)=O)ON2C[C@H]2[C@@H]1N2C(C)=O,AC50,[2],0.54 µM (active)
same,outcome,[3],inactive
same,AC50,[4],0.155 µM (active)
same,AC50,[5],9.05 µM (active)
same,AC50,[6],8.4 µM (active)
same,outcome,[7],inactive
same,outcome,[8],inactive
same,outcome,[9],inactive
same,outcome,[17],inactive
same,outcome,[11],inactive
same,outcome,[12],inactive
same,outcome,[13],inactive
same,outcome,[14],inactive
same,AC50,[15],0.0965 µM (active)
same,AC50,[16],0.157 µM (active)
Clc1ccc(Cl)c(Cl)c1,outcome,[2],inactive
same,outcome,[3],inactive
same,outcome,[19],inactive
same,outcome,[4],inactive
same,outcome,[5],inactive
same,outcome,[7],inactive
same,outcome,[8],inactive
same,outcome,[9],inactive
same,outcome,[17],inactive
same,outcome,[11],inactive
same,outcome,[12],inactive
same,outcome,[13],inactive
same,outcome,[14],inactive
same,outcome,[15],inactive
same,outcome,[16],inactive
CNC(=O)Oc1cccc2c1OC(C)(C)C2,outcome,[1],inactive
same,outcome,[2],inactive
same,outcome,[3],inactive
same,outcome,[4],inactive
same,outcome,[5],inactive
same,outcome,[6],inactive
same,outcome,[7],inactive
same,outcome,[8],inactive
same,outcome,[9],inactive
same,outcome,[17],inactive
same,outcome,[12],inactive
same,outcome,[13],inactive
same,outcome,[14],inactive
same,outcome,[15],inactive
same,outcome,[16],inactive
